# Most compounds without a hit are left out; they make up all but 10% or so of the library.
# Lamin A splicing: LMNA splicing modulation; HeLa LMNA splicing GFP/RFP minigene ratio, 48 h; Potency, µM (series often up to 46.1 µM), for inactives: at the top dose ratio change, negative = inhibition, actives largely listed as inhibitors; 200,000 compounds, 0.01% hits; AID 1487; active = well fitted inhibition curve with a large enough effect in the signal ratio, with a control signal flat, not every such curve was filed as active; inconclusive = small, poorly fitted or top-dose-only effect, or effect the other way, or a change in a side signal; the % refers to the signal ratio; note: potency is the fitted concentration of half-maximal effect
#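 S3 HeLa stable clones carrying a lamin A-EGFP splicing minigene plus DsRed2 were seeded at 600 cells/well in Opti-MEM with 2% FBS, pin-dosed and incubated 48 h at 37°C. Acumen cytometry (488 nm) gave the GFP/RFP total-intensity ratio.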
# KinaseGlo FLuc: blocks Kinase-Glo luciferase, a counter-screen artifact | Q27757 | Kinase-Glo luciferase, ATP luminescence, 8 min | Potency, µM (titrated, usually from 38.3 µM), for the others: at the highest dose activity change, negative = inhibition, most hits filed as inhibitors | 200,000 compounds, 0.28% hits | AID 1379; active = well fitted inhibition curve with a large enough effect; inconclusive = small, poorly fitted or top-dose-only effect; note: potency is the fitted concentration of half-maximal effect; nearly all actives have a fitted effect of over 60% in size
#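 Compounds were added to a substrate mix at pH 7.2 (50 mM imidazole, 10 uM ATP, within the enzyme's linear range), followed by Kinase-Glo detection reagent; luminescence was measured after 8 minutes at ambient temperature.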
# HPGD inh: inhibitors of human 15-hydroxyprostaglandin dehydrogenase (HPGD); Potency, µM, without a hit: top-dose activity change, negative = inhibition, hits mostly inhibitors; P15428; 150,000 compounds, 4.3% hits; purified HPGD, NADH fluorescence kinetic, PGE2 substrate; AID 894; note: potency is the fitted concentration of half-maximal effect
#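 NADH formation kinetics: reaction with 30 uM PGE2 and 1 mM NAD+ (final), 20 nM enzyme, Tris-HCl pH 8 with Tween 20, after 15 min compound preincubation at room temperature. Fluorescence change, last versus first of five reads.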
# ALDH1A1 block: inhibitors of human aldehyde dehydrogenase 1A1; P00352; Purified ALDH1A1, NADH fluorescence, propionaldehyde substrate; Potency, µM (top dose mostly 75.3 µM), for the others: at the top dose activity, negative = inhibition, actives largely listed as inhibitors; 220,000 compounds, 7.3% hits; AID 1030;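 note: potency is the fitted concentration of half-maximal effect; plate controls were no enzyme wells and a reference inhibitor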
# Target sequence (P00352 whole entry, looked up): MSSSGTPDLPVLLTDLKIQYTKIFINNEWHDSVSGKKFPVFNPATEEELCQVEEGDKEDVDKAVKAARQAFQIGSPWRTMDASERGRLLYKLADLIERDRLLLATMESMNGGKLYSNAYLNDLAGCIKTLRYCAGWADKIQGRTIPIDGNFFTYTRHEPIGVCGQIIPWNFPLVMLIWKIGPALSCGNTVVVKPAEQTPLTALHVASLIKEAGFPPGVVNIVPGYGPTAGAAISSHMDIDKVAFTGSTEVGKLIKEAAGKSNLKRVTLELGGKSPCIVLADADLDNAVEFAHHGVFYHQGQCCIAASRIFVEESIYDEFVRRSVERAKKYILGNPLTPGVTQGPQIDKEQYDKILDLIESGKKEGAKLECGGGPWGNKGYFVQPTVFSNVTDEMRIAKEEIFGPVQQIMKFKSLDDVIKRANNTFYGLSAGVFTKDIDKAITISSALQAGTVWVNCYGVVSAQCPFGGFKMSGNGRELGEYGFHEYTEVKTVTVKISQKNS
# PNC assembly inh: blocks assembly of the perinucleolar compartment | PC3M PTB-GFP, PNC prevalence imaging, 16 h; hits give low values | 140,000 compounds, 3.1% hits | activity change (PNC), negative = inhibition, % at 10 µM;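 active = readout at or below -70, meaning at least 70% loss of cells showing the perinucleolar compartment, a nuclear body marking cancer cells; inconclusive = readout between -30 and a set limit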;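 note: plate controls were DMSO wells for no effect and camptothecin positive control wells for full effect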
#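 PC3M cells stably expressing PTB-GFP, 750–1000 cells/well, treated 16 h at 37 °C with compound (23 nl of library stock), in duplicate. After paraformaldehyde fixation and Hoechst stain, imaged at 20x; PNC prevalence scored by image analysis.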
# * marks the source's active call; other numbers are inactive results; ? = inconclusive; . = no result given; [ ] = dose if it differs, or a comment. Unless noted, calls come from the whole dose curve; as a rule, active = well fitted inhibition curve with a large enough effect (not every such curve was filed as active); inconclusive = small, poorly fitted or top-dose-only effect, or another doubt; inactive = no such curve, though single readings can be large or run the other way. Unless noted, % is set by controls: 0 for no effect and ±100 for the full control effect.
SMILES,Lamin A splicing,KinaseGlo FLuc,HPGD inh,ALDH1A1 block,PNC assembly inh
CCOc1ccccc1CNC(=O)c1ccc2nc(Cc3ccc(OC)cc3)oc2c1,-11%[46 µM],.,.,.,.
CC(C(=O)Nc1ccccc1-c1ccccc1)N1CCN(S(=O)(=O)c2ccccc2)CC1 (stereo not drawn),5%,3%,-10%,?,?
O=C(OCc1cc(=O)n2nc(-c3cccs3)sc2n1)c1cccc(F)c1,5%[46 µM],.,.,.,.
O=C(NCc1ccccc1)c1cccc(COc2ccc(Cl)cc2)c1,-3%,-7%,-27%,?,-5
O=C(CCl)NCCCCCCCCCNC(=O)CCl,-1%,1%,-10%,0.18µM*,?
COc1cc(C(c2sc3nc(C)nn3c2O)N2CC(C)CC(C)C2)cc(OC)c1OC (stereo not drawn),-4%,0%,-15%,14µM*,-3
COCCNC(=O)/C(C#N)=C/c1ccc(N2CCOCC2)o1,-5%,0%,?,32µM*,47
OC(CNCc1ccccc1)Cn1ccc2ccccc21 (stereo not drawn),11%,0%,-12%,?,47
O=C(C1CC(=O)N(C2CCCC2)C1)N1CCN(c2ccccc2F)CC1 (stereo not drawn),6%,-1%,4%,3%,27
CCOC(=O)N1CCN(S(=O)(=O)c2ccc(C(=O)Nc3nnc(CC)o3)cc2)CC1,-13%,18%,-23%,3%,-82*
NC(=O)N1CCC2(CC1)NC(=O)N(c1ccccc1)N2,27%[46 µM],0%,.,3.5µM*,.
Cc1cccc(NC(=O)CSc2nc(=O)n(Cc3ccncc3)c3c2CCC3)c1C,-11%[46 µM],.,.,.,.
Cc1cccc(CN2C(=O)CCSc3ccc(Cl)cc32)c1,-4%,-2%,-10%,14µM*,31
CC(=O)Nc1ccc(NC(=O)CN2CCN(c3cccc(C(F)(F)F)c3)CC2)cc1,-7%,-8%,-6%,-7%,?
COc1ccc(C(=O)N[C@H](C(=O)OCc2cc(=O)oc3cc(C)ccc23)C(C)C)cc1,-9%,-2%,-27%,11µM*,-28
O=C(CSCc1ccccc1Cl)N1CCN(c2ccc(F)cc2)CC1,-9%[46 µM],.,.,.,.
O=C(CCCCCn1c(SCc2ccncc2)nc2ccccc2c1=O)NCc1ccco1,-18%,0%,18µM*,25µM*,-100*
CC(=O)N(Cc1cc(=O)[nH]c2ccccc12)c1cccc(C)c1,4%,8%,?,20µM*,8
COCCN(C(=O)Nc1ccc(OC)cc1OC)C1CCN(C(C)C)CC1,-18%,0%,1%,?,-18
COc1cc(/C=C2\SC(c3ccccc3)=NC2=O)cc(Cl)c1O,.,?,.,5µM*,.
N#Cc1c(NC(=O)CCCC(=O)O)sc2c1CCCCC2,5%,-3%,-22%,?,10
CCC1CN(C(=O)C2CCN(S(=O)(=O)c3c(C)noc3/C=C/c3ccc(C)cc3)CC2)c2cc(C)ccc2O1 (stereo not drawn),-11%[46 µM],.,.,.,.
Cn1cnnc1SCC(=O)c1cc2ccccc2oc1=O,?,-2%,?,10µM*,-5
O=C(COC(=O)C(O)c1ccccc1)NC12CC3CC(CC(C3)C1)C2 (stereo not drawn),4%,-3%,-9%,32µM*,11
NC(N)=Nc1ccc(-c2ccc(N=C(N)N)cc2)cc1,.,0%[7.66 µM],-7%,4%[13.5 µM],.
SMILES,Lamin A splicing,KinaseGlo FLuc,HPGD inh,ALDH1A1 block,PNC assembly inh
N=C1c2ccccc2CN1c1ccc(N2CCOCC2)c(S(=O)(=O)Nc2ccc(Cl)cc2)c1,.,.,.,1.8µM*,.
CC(=O)N1CCN(C(=S)c2ccc([N+](=O)[O-])cc2)CC1,-9%,6%,32µM*,22µM*,14
N#CCC(CNc1ncc(C(F)(F)F)cc1Cl)OC(=O)c1cccc(C(F)(F)F)c1 (stereo not drawn),-10%,5%,?,-10%,?
O=C1NC(=O)C(=C2CCCCCC2)S1,3%,1%,?,4%,-105*
COc1ccccc1NC(=O)N1CCC(C(=O)c2ccc(F)cc2)CC1,-1%,-3%,-9%,1%,-15
COC(=O)c1ccc(C(NC(=O)OCc2ccccc2)/C(I)=C/[C@@H](C)C(=O)NCC2CC2)cc1 (stereo partly drawn),.,0%,14µM*,-11%,.
